Laboratory results from PubChem BioAssay AID1259336 (Sattelle Laboratory, UCL Respiratory, Division of Medicine, …, 2017).
A number with no mark means an inactive call. Activity calls are given as the source filed them. Rule as the data show it: active = log2 fold change growth below about -1.8; inactive = the rest.

assay: anthelmintic activity against nematode growth – whole organism, log2 fold change (AID 1259336);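 also: growth scored by imaging after five days at 20 °C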; details: C. elegans growth, anthelmintic screen; hits give low values

Structure (SMILES) | log2 fold change growth
Nc1ncnc2c1c(Cc1cccc3ccccc13)nn2CC1CCNCC1 | -0.11
COc1ccc(OC)c(NCc2ccc3nc(N)nc(N)c3c2Cl)c1 | 0.162
CC(=O)Oc1ccccc1C(=O)Nc1ncc([N+](=O)[O-])s1 | 0.253
CO[C@@H](C(=O)N1Cc2[nH]nc(NC(=O)c3ccc(N4CCN(C)CC4)cc3)c2C1)c1ccccc1 | 0.339
O=C([C@H](Cc1c[nH]c2ccccc12)NS(=O)(=O)c1ccc(Cl)cc1)N1CCCCC1 | -0.129
Cc1cc(OCC(=O)NCc2ccccc2)c2cc(Br)ccc2n1 | 0.232
CCN(CC)S(=O)(=O)c1ccc(Cl)c(C(=O)Nc2ccc3nc(C)sc3c2)c1 | -1.22
CNc1cc(C)nc([C@@H]2CN(C(=O)c3n[nH]c4ccccc34)CCO2)c1 | 0.0798
Cc1ccc(-c2nc(CN(Cc3ccccn3)C(C)C)cs2)o1 | 0.617
O=C(NC1CCCCC1)N1CCN(Cc2ccc3c(c2)OCO3)CC1 | -0.153
N#Cc1nc(-c2ccccc2)oc1S(=O)(=O)c1ccc(Cl)cc1 | 0.277
CC[C@H](NC(=O)c1ccccc1NC(=O)c1ccc(C)cc1)C(=O)OC | 0.0874
Cc1ccc(NC(=O)c2cc(S(=O)(=O)NC(C)(C)C)ccc2C)nc1 | 0.26
Cc1ccc(S(=O)(=O)Nc2ccc(CN3CCN(C(=O)c4cccc(C#N)c4)CC3)cc2)cc1 | 0.152
CNC(=O)[C@@H]1Cc2c([nH]c3cc(Cl)ccc23)C2(CCN(CCc3ccccc3)CC2)N1 | 0.551
CCOC(=O)c1cc(-c2csc(Nc3c(C)cc(C)cc3C)n2)on1 | -0.726
COc1ccc(-c2cc(NC(=O)c3ccc(F)cc3Cl)ccc2OC)cc1 | 0.039
OCCc1ccc(Nc2nccc(-c3nnc4ccccn34)n2)cc1 | -0.0214
COc1ccc(Cl)cc1NC(=O)CN(C)C(=O)c1cnn(-c2ccccc2)n1 | -0.154
O=C(Nc1nc(-c2ccccn2)cs1)C1CC1c1ccccc1F (centres undefined) | -2.09 (active)

Structure (SMILES) | log2 fold change growth
CS(=O)(=O)c1ccc(C(=O)N(C[C@H]2CCCO2)c2nc3ccccc3s2)cc1[N+](=O)[O-] | 0.211
CCCn1nnc(NC(=O)COc2ccc(C3CCCCC3)cc2)n1 | 0.0714
CC1CC1C(=O)NC1CCN(CC2(c3ccccc3)CCCCC2)CC1 (centres undefined) | 0.347
Cc1ccc(NC(=O)C[C@H]2COc3ccccc3O2)cc1Cl | -0.476
CC(C)(C)CN1C(=O)C(c2ccccc2)(c2ccccc2)N=C1N | -5.48 (active)
NC(N)=Nc1ccc(-c2ccc(-c3ccc(N=C(N)N)c(Cl)c3)o2)cc1Cl | -0.555
Brc1c(-c2ccc3c(c2)OCO3)nc2ncccn12 | 0.0304
O=C(CCC1CCCCC1)Nc1cccc(-c2nnc(-c3ccco3)o2)c1 | 0.147
CCc1nc2ccc(Cl)cn2c1C(=O)NCc1ccc(N2CCC(c3ccc(OC(F)(F)F)cc3)CC2)cc1 | -0.0431
O=S(=O)(c1ccc(Cl)cc1)N1CCN(C(=S)NCc2ccco2)CC1 | -0.203
NS(=O)(=O)c1cncc(-c2ccc3nccc(-c4cn[nH]c4)c3n2)c1 | -0.501
Nc1ncnc2c1c(-c1cnc3ccccc3c1)nn2CC1CCNCC1 | 0.195
Cc1cc(C)n(-c2ccc(NC(=O)C3CCN(Cc4cnc(C)s4)CC3)cc2)n1 | 0.442
Cc1cc(NC(=O)c2ccc(Oc3ccc(Cl)cc3O)o2)no1 | 0.201
CCCCS(=O)(=O)Nc1ccc2cnn(C)c2c1 | 0.414
COC(=O)Nc1nc2ccc(C(=O)c3ccccc3)cc2[nH]1 | -6.04 (active)
O=C(Nc1cccnc1)c1c(O)c2cccc3c2n(c1=O)CC3 | -4.81 (active)
COc1ccc(-c2cnc3cnc(-c4cccc(OC(C)C)c4)cn23)cc1 | -0.137
Cc1ccc(S(=O)(=O)N2CCN(C(=O)c3cc(-c4ccccc4)n[nH]3)CC2)cc1 | -0.371
